# Experimental data from PubChem BioAssay (Tox21).
# Inconclusive results are not listed. Calls of active or inactive are those of the source. Calls follow the shape of the dose curve; as a rule, active = well fitted inhibition curve with a large enough effect in the signal ratio in the repeat runs (not every such curve was filed as active); inconclusive = weak or mixed curves, or effect the other way; inactive = no such curve, though single readings can be large or run the other way; the % refers to the signal ratio.
# Target: Estrogen receptor beta (Homo sapiens) (UniProt Q92731)
# Sequence (Q92731 whole entry, looked up): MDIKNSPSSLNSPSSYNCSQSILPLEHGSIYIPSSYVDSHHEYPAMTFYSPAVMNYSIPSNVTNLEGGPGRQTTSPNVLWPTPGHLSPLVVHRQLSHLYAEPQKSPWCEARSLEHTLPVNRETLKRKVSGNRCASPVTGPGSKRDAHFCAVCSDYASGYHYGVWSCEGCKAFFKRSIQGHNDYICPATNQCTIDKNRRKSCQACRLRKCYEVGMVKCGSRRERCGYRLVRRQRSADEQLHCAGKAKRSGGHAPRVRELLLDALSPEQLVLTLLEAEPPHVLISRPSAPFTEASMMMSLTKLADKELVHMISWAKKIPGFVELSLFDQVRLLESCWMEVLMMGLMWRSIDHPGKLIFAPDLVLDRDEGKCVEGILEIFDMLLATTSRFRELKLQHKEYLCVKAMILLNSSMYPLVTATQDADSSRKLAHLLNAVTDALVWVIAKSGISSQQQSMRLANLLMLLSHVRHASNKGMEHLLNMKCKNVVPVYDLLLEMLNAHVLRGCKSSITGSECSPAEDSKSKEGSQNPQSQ
# Test: qHTS assay to identify small molecule antagonists of the estrogen receptor beta (ER-beta) signaling pathway (AID 1259378)
# Settings: ER-beta-UAS-bla HEK293T, beta-lactamase FRET ratio, 16 h; series mostly up to 92.4 µM; activity, negative = inhibition: at the top concentration
# Excerpt: National Center for Advancing Translational Sciences [NCATS]
# NIH Chemical Genomics Center [NCGC]
# U.S. Environmental Protection Agency [EPA]
# National Institutes of Environmental Health Sciences [NIEHS]
# National Toxicology Program [NTP]
# U.S. Food and Drug Administration [FDA]
# Estrogen receptor (ER), a nuclear hormone receptor, plays an important role in development, metabolic homeostasis and reproduction. Two subtypes of ER, ER-alpha and ER-beta, have similar expression patterns with some uniqueness in both types. Endocrine disrupting chemicals (EDCs) and their interactions with steroid hormone receptors like ER causes disruption of normal endocrine function. To identify the compounds that inhibit ER signaling, an ER-beta-UAS-bla GripTite cell line (Life Technologies, Madison, WI, USA) containing a beta-lactamase reporter gene under the control of an UAS response element was used to screen Tox21 10K compound library.
# Tox21 Assay Protocol Summary:
# ER-beta-UAS-bla HEK293T cells were dispensed at 2,000 cells/4 uL of assay medium containing 2% charcoal stripped FBS per well into black wall/clear-bottom 1536-well plates using a Multidrop Combi (ThermoFisher Scientific, Waltham, MA) dispenser. After the assay plates were incubated at a 37C and 5% CO2 for 6 hr, 23 nL of compounds dissolved in DMSO, positive controls or DMSO only was transferred to the assay plate by a Pintool station (Kalypsys, San Diego, CA), followed by addition of 1 uL (1nM as final concentration) of 17-beta-estradiol (E2) in assay medium using a BioRAPTR FRD (Flying Reagent Dispenser, Aurora Discovery, San Diego, CA). The plates were incubated at 37C and 5% CO2 for 16 hr. Then 1 uL of LiveBLAzerTM B/G FRET substrate was added using a Flying Reagent Dispenser, the plates were incubated at room temperature for 2 hours, and fluorescence intensity was measured by an Envision plate reader (PerkinElmer, Shelton, CT).
# % is scaled to controls: 0 for no effect and ±100 for the full control effect.
row,Structure (SMILES),"activity, negative = inhibition"
1,CC/C=C\CC1=C(C)CCC1=O,4.22% (inactive)
2,Cc1c(I)c(=O)n(-c2ccccc2)n1C,4.68% [at 42.5 µM] (inactive)
3,Nc1ncnc(Nc2ccccc2)n1,-8.39% [at 42.5 µM] (inactive)
4,CC(COC(C)(C)C)OCCCO (stereo not given),-3.84% (inactive)
5,BrCCCCCBr,-1.83% (inactive)
6,CCCCN,0.125% [at 42.5 µM] (inactive)
7,COC(=O)c1ccccc1C(=O)c1ccc(OCCN2CCCCC2)cc1,-2.09% [at 42.5 µM] (inactive)
8,COC(=O)CCCCCCCC(=O)OC,16.2% (inactive)
9,O=C(OCc1ccccc1)C(=O)OCc1ccccc1,3.93% (inactive)
10,Cc1ccccc1C(=O)Nc1ccc(C(=O)N2CCCC(N(C)C)c3ccccc32)cc1 (stereo not given),-7.73% [at 42.5 µM] (inactive)
11,C[C@@H](Oc1ccc(CNC(=O)c2cccnc2Oc2ccc3c(c2)OCO3)c(F)c1)C(=O)O,0.517% (inactive)
12,CC1(C)S[C@@H]2[C@H](N=CN3CCCCCC3)C(=O)N2[C@H]1C(=O)O,-4.65% [at 42.5 µM] (inactive)
13,O=C(NCC(O)CO)c1c(I)c(C(=O)NCC(O)CO)c(I)c(N(CCO)C(=O)CO)c1I (stereo not given),5.91% [at 42.5 µM] (inactive)
14,Cc1ccc(C=O)cc1C,13.5% (inactive)
15,C#CC(C)N(C)C(=O)Nc1ccc(Cl)cc1 (stereo not given),-24.4% (inactive)
16,CCC(C=O)CC,6.53% (inactive)
17,NS(=O)(=O)c1cc2c(cc1Cl)CN(C1CCCCC1)C2=O,-0.565% [at 42.5 µM] (inactive)
18,N[C@@H](CCC(=O)Nc1ccc([N+](=O)[O-])cc1)C(=O)O,-2.25% (inactive)
19,CCN(CC)CC(=O)Nc1c(C)cccc1C,9.29% [at 42.5 µM] (inactive)
20,CC(C)CCCC(C)(C)O,12.7% (inactive)

row,Structure (SMILES),"activity, negative = inhibition"
1,Nc1nnc(-c2cccc(Cl)c2Cl)c(N)n1,-0.579% [at 42.5 µM] (inactive)
2,CC(=O)Nc1ccc(S(=O)(=O)Cl)cc1,3.79% (inactive)
3,N[C@@H](COP(=O)(O)O)C(=O)O,18.6% [at 19 µM] (inactive)
4,CCCCCCCCCCCCCC,2.9% (inactive)
5,COCCc1ccc(OCC2CO2)cc1 (stereo not given),21.1% [at 42.5 µM] (inactive)
6,O=C(O)c1cc(Br)c(O)c(Br)c1,5.27% (inactive)
7,COCCOCCOCCOCCOCCO,8.12% (inactive)
8,NNc1nnc(NN)c2ccccc12,1.92% [at 42.5 µM] (inactive)
9,CC(C)NCC(O)COc1ccc(COCCOC(C)C)cc1 (stereo not given),9.08% [at 42.5 µM] (inactive)
10,CC1=C(C(=O)O)N2C(=O)[C@@H](NC(=O)[C@H](N)c3ccc(O)cc3)[C@H]2SC1,12.8% [at 42.5 µM] (inactive)
11,CC(N)C(=O)OC(C)(C)Cc1ccc(Cl)cc1 (stereo not given),3.98% [at 42.5 µM] (inactive)
12,N#Cc1ccc(C(=O)O)cc1,8.44% (inactive)
13,CCCCCCCCOS(=O)(=O)O,9.28% (inactive)
14,CCCC(=O)C(C)=O,20.2% (inactive)
15,CC(=O)N[C@@H](CCC(=O)O)C(=O)O,4.95% [at 42.5 µM] (inactive)
16,CN1CCN(CC(=O)N2c3ccccc3C(=O)Nc3cccnc32)CC1,0.518% [at 8.39 µM] (inactive)
17,Oc1cn2c(n1)Nc1ccc(Cl)c(Cl)c1C2,0.533% [at 19 µM] (inactive)
18,Cc1cc(C(C)(C)C)c(O)c(C)c1CC1=NCCN1,-3.03% [at 42.5 µM] (inactive)
19,CC(=O)/C=C/C1C(C)=CCC(C)C1(C)C (stereo not given),0.251% (inactive)
20,Nc1ccc(S(=O)(=O)Nc2ccc(Cl)nn2)cc1,4.22% [at 42.5 µM] (inactive)
